# Measurements published in PubChem BioAssay AID2014 (Sanford-Burnham Center for Chemical Genomics, 2009).
# Screen size: about 290,000 compounds; about 3,000 (1%) were called active. The rule behind the calls is not given here. Only a selection was taken, and actives are over-represented in it overall.
# Target: Polyadenylate-binding protein 1 (Homo sapiens) (UniProt P11940)
# Test: blockers of PABP interaction with poly(A) – biochemical, fluorescence polarization, uHTS, primary screen (AID 2014);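 note: calls also rest on retests at 20 µM and on dose response follow-up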
# Conditions: PABP-poly(A) RNA binding, stronger effect = higher value
# Sequence of Polyadenylate-binding protein 1 (Homo sapiens) (P11940 whole entry, looked up): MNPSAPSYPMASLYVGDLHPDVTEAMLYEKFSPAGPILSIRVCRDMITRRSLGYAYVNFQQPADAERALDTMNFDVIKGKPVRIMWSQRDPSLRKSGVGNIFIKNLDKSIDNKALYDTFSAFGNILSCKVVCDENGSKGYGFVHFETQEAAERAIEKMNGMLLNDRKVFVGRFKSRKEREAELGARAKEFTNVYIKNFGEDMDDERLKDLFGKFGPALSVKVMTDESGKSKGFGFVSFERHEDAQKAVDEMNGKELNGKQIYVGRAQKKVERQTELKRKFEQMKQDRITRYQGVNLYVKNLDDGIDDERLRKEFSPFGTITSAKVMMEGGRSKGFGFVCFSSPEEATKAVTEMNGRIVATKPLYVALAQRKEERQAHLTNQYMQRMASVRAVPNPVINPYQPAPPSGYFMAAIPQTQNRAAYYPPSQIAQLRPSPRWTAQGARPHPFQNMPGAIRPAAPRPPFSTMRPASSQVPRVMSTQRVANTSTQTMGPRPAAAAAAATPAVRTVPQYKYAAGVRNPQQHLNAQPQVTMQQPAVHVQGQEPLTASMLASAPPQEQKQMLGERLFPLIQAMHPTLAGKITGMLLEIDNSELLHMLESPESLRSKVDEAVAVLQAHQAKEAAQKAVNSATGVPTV
Structure (SMILES),inhibition (at 35 µM),"inhibition (confirmation repeats, at 20 µM)"
Cc1cc(/C=C2\SC(=Nc3ccc(N4CCOCC4)cc3)N(C)C2=O)c(C)n1-c1cccnc1,0.7% (inactive),–
COc1ccccc1-c1noc(CSc2nc(C)cc(=O)[nH]2)n1,56.6% (active),–
Cc1ccc(C2SCC(=O)N2c2ccccc2)cc1 (centres undefined),-0.7% (inactive),–
O=C1CC(c2ccccc2)C(=O)N1c1cccc(O)c1 (centres undefined),-5.5% (inactive),–
COc1ccc(C(=O)C2CCCN(C(=O)c3cc(C)on3)C2)cc1F (centres undefined),-11.7% (inactive),–
S=C(NCCc1ccccc1)N1CCn2cccc2C1c1ccncc1 (centres undefined),6.4% (inactive),–
Cc1cccc(N2CCN(C(C)C(=O)N3CCc4ccccc43)CC2)c1C (centres undefined),-1.2% (inactive),–
Brc1ccccc1CN1CCC(Cc2ccccc2)CC1,0.9% (inactive),–
O=C(Nc1ncc2c(n1)-c1ccccc1OC2)c1ccc(Cl)cc1,4.5% (inactive),–
COc1ccc(N2CCN(C(=O)c3ccccc3NC(=O)C3=C(C)OCCS3)CC2)cc1,-6.5% (inactive),–
Nc1ccc(C(=O)NCc2ccccc2)cc1,3.4% (inactive),–
N/C(=N\OS(=O)(=O)c1cccc([N+](=O)[O-])c1)c1ccncc1,-9.3% (active),74.6%
Cc1ccc2c(c1)N(CC(=O)N1CCOCC1)C(=O)CO2,2.5% (inactive),–
COc1ccc(N=C(C)c2sc3ccccc3c2O)cc1,-3.8% (inactive),–
O=C(CCC1CCN(C(=O)c2cccc(Cl)c2F)CC1)Nc1ccccc1,-10.6% (inactive),–
CCCCC(=O)Nc1ccc2c(c1)OCCO2,-6.8% (inactive),–
O=Cc1cn(-c2ccccc2)nc1-c1ccccn1,-6.6% (inactive),–
C=CCNc1nnc(C)c2ccccc12,-0.7% (inactive),–
C/C(=N\Nc1nncc2ccccc12)c1ccc(Cl)c([N+](=O)[O-])c1,2% (inactive),–
CCc1c(-c2ccccc2)nc(N)c(C#N)c1-c1cccs1,-4.1% (inactive),–
COc1ccc(Nc2cc(Cl)ccc2C(=O)O)cn1,72.3% (active),106%
Nc1nc(-c2ccccc2)cc(-c2ccccc2)n1,9.3% (inactive),–
COc1ccccc1C1=Nc2cccc3cccc(c23)N1,65.3% (active),86.4%
O=C(CSc1ncn[nH]1)N/N=C/c1ccc(F)cc1,-7.9% (inactive),–
Cc1ccc(C2Nc3cccc4cccc(c34)N2)cc1,39.9% (inactive),–

Structure (SMILES),inhibition (at 35 µM),"inhibition (confirmation repeats, at 20 µM)"
O=C(NCc1ccccc1)C1CCN(C(=O)Cc2ccccc2)CC1,0% (inactive),–
Cc1cccc(NS(=O)(=O)c2cc(Cl)ccc2Cl)n1,-4.9% (inactive),–
COc1ccc(NC(=O)C(CC(C)C)NC(=O)C2CCC(C)CC2)cc1 (centres undefined),-2.9% (inactive),–
Cn1cccc1/C=C1\SC(=O)N(CC(=O)Nc2ccc(F)cc2)C1=O,2.5% (inactive),–
COC(=O)c1cccc(N(C(=O)CNC(=O)c2cccs2)C(C(=O)NCC2CCCO2)c2ccc(OC)c(OC)c2)c1 (centres undefined),1% (inactive),–
CC(=O)c1cnc(SCC(=O)O)nc1C,54.3% (active),68.8%
Cc1cccc(-c2c(NC(=O)c3ccco3)oc3ccc(Cl)cc3c2=O)c1,-6.1% (inactive),–
O=C(NCCCc1ccccc1)C1CCC(=O)N(CCc2ccc(Cl)cc2)C1 (centres undefined),2.3% (inactive),–
CCCc1ccc(OCCNC(=O)c2ccccc2Br)cc1,1.2% (inactive),–
CN=C1S/C(=C\c2ccc(Sc3ccc(Cl)cc3)o2)C(=O)N1C,-5.7% (inactive),–
CC(=O)N1c2ccc(S(=O)(=O)NCCC(=O)N(C)C3CCCCC3)cc2CC1C (centres undefined),3.5% (inactive),–
COc1cc(CCC(=O)N2CCN(c3ccccc3Cl)CC2)cc(OC)c1OC,9.6% (inactive),–
Cc1cc(/C=C2\SC(=O)N(C)C2=O)c(C)n1-c1cccc(C(=O)O)c1,67.4% (active),–
COc1ccccc1C1CCN(c2ccc([N+](=O)[O-])cn2)CC1,3.2% (inactive),–
CN=C1S/C(=C\c2c(OC)cc(OC)cc2OC)C(=O)N1C,8.5% (inactive),–
O=C(CCCN1C(=O)/C(=C\c2ccco2)SC1=S)Nc1cccc2ccccc12,4.3% (inactive),-3.6%
O=C(COC(=O)CCC(=O)c1cccs1)NCc1ccco1,35.9% (inactive),32.9%
CN(C(=O)c1cccc(OC2CCN(S(=O)(=O)N(C)C)CC2)c1)C1CCOC1 (centres undefined),17.8% (inactive),–
Fc1ccccc1CNC(=S)Nc1ccc(Cl)cc1,59.1% (active),83%
CCOc1ccc(S(=O)(=O)Nc2ccc(OC)nc2)cc1,9.7% (inactive),–
CCOc1ccccc1/C=c1\sc2nc(-c3ccco3)nn2c1=O,53% (active),–
COc1ccc(S(=O)(=O)c2c[nH]c(=S)[nH]c2=O)cc1Cl,26% (inactive),–
CCOC(=O)/C=c1\s/c(=C\c2ccccc2OC)c(=O)n1CC(=O)N1CCOCC1,7.9% (inactive),–
CC1=C(C(=O)Nc2ccccc2)C(c2ccco2)C(C#N)=C(SCC(N)=O)N1 (centres undefined),7.1% (inactive),–
Cn1ncc(Br)c1C(=O)NC1CCCC1,2.8% (inactive),–

Structure (SMILES),inhibition (at 35 µM),"inhibition (confirmation repeats, at 20 µM)"
CCN(c1ccccc1)S(=O)(=O)c1cc2c(cc1C)n(C)c(=O)c(=O)n2C,-2% (inactive),–
CCCCC1=CC2=CC(=O)C(C)(OC(=O)CC)C(=O)C2=CN1CCCOC(C)C (centres undefined),34.8% (active),51.1%
CCC(CC)c1nnc(NC(=O)/C=C/c2ccco2)s1,10% (inactive),1.7%
O=C(NCc1ccco1)/C(=C/c1ccco1)NC(=O)c1ccccc1,-4% (inactive),–
CS(=O)(=O)C1=NN2C(=N)/C(=C\c3ccc(OCCOc4ccccc4)cc3)C(=O)N=C2S1,16.8% (inactive),–
S=C(NCc1cccs1)Nc1ccc(Cl)cc1,-4.3% (inactive),–
CC1CCCN(S(=O)(=O)c2ccc(-c3ccc(=O)[nH]n3)o2)C1 (centres undefined),3.3% (inactive),–
COc1ccc(NC(=O)c2cccc3c2C(=O)N(CC2CCCO2)C3)cc1OC (centres undefined),-2% (inactive),–
CSc1ccc(/C=N/N2CCN(Cc3ccccc3Cl)CC2)cc1,3.3% (inactive),–
CC(C)(C)OC(=O)NC(Cc1ccccc1)C(=O)NC(CSC1CCCCO1)C(=O)NN (centres undefined),1.1% (inactive),–
COCCn1c(N)c(N(Cc2ccccc2)C(=O)C2CCCCC2)c(=O)[nH]c1=O,4.9% (inactive),–
CCC(CC)C(=O)N1CCN(c2cccc(C)c2C)CC1,-1.2% (inactive),–
CN1CCc2c(sc3c2c(NCc2ccco2)nc2nnnn23)C1,94.1% (active),–
C=CCNC(=S)/N=c1/ccccn1Cc1ccccc1,12.9% (inactive),–
C[n+]1ccc(C(=O)NCc2ccccc2)cc1,64.2% (active),92.7%
CCN(CC)c1ccc2oc(=O)c(C)nc2c1,116% (active),62.7%
O=C(NC1CCCC1)C1CC(=O)N(c2ccc(F)cc2)C1 (centres undefined),-2.5% (inactive),–
COC(=O)c1cnn2c(C(F)(F)F)cc(-c3ccco3)nc12,23.9% (inactive),–
CC1CCCCC1NC(=O)CCS(=O)(=O)c1ccc2c(c1)NC(=O)CO2 (centres undefined),3.9% (inactive),–
COc1ccc(C2NC(=O)c3ccccc3N2)cc1 (centres undefined),15.7% (inactive),–
CCOC(=O)C1=C(CCc2ccccc2)NC(=O)NC1c1ccc2ccccc2c1 (centres undefined),-1% (inactive),–
C=CCNC(=O)CSc1nc2scc(-c3ccco3)c2c(=O)n1CC=C,15.2% (inactive),–
O=C(NCc1ccccn1)c1cc(Br)ccc1Cl,0.7% (inactive),–
CCN(CC(=O)NCc1cccs1)C(=O)c1cccc(S(=O)(=O)Nc2ccccc2OC)c1,60.4% (active),70.6%
Cc1cc(NC(=O)c2ccc(F)cc2)ccc1NC(=O)c1ccco1,1.1% (inactive),–

Structure (SMILES),inhibition (at 35 µM),"inhibition (confirmation repeats, at 20 µM)"
CC(C)(C)C1C/C(=C/c2ccco2)C(=O)/C(=C/c2ccco2)C1 (centres undefined),-1.8% (active),53.3%
Cc1cc(F)ccc1S(=O)(=O)N1CCCOC1CNC(=O)C(=O)NCCC1=CCCCC1 (centres undefined),0.9% (inactive),–
CC(=O)c1ccc(S(=O)(=O)Nc2ccc(C(=O)NCC(c3ccccc3)N(C)C)cc2)cc1 (centres undefined),12.7% (inactive),–
Cc1cc(C)n(Cc2cnc(N3CCOCC3)s2)n1,55% (active),89.9%
O=C1CCC(C(=O)N2CCCCO2)CN1Cc1cccc(C(F)(F)F)c1 (centres undefined),4.6% (inactive),–
Cc1[nH]c2ccccc2c1C(=O)CN1CCCC(C)C1 (centres undefined),8.2% (inactive),–
CC1(OC(=O)CCc2ccccc2)C(=O)C=C2C=C(c3ccc(C#N)cc3)N(CCc3ccccn3)C=C2C1=O (centres undefined),26.9% (inactive),–
O=C(C[n+]1ccccc1)N/N=C/c1ccc(O)cc1,-10% (inactive),–
COc1ccc(-c2oc3ncnc(NCCCO)c3c2-c2ccc(OC)cc2)cc1,7.6% (inactive),–
CCOc1cccc(=O)c2c(C)n(CC3CCCO3)c(C)c12 (centres undefined),92.6% (active),–
COc1ccc(N2CCN(C(=O)Cn3cnc4sc(C)c(S(=O)(=O)N5CCOCC5)c4c3=O)CC2)cc1,-2.8% (inactive),–
Cn1c(CCc2ccccc2)nnc1SCC(N)=O,-5.2% (inactive),–
Cn1c(=O)oc2cc(S(=O)(=O)NCCC(=O)NCc3ccccc3Cl)ccc21,1% (inactive),–
O=C(c1ccc(S(=O)(=O)N2CCOCC2)cc1)N1CCN(c2ccccc2)CC1,3.8% (inactive),–
CC(C)(C)C1CCC(C(=O)NCC(c2cccs2)N2CCOCC2)CC1 (centres undefined),15.6% (inactive),–
C=CCn1c(SCc2ccccc2)nc2c1c(=O)[nH]c(=O)n2C,-1.9% (inactive),–
O=C(OCC1O[C@@H](OC(=O)c2cc(O)c(O)c(O)c2)[C@@H](OC(=O)c2cc(O)c(O)c(O)c2)[C@@H](OC(=O)c2cc(O)c(O)c(O)c2)[C@@H]1OC(=O)c1cc(O)c(O)c(O)c1)c1cc(O)c(O)c(O)c1 (some centres undefined),88.2% (active),–
CCN1C(=O)/C(=c2\s/c(=C3\Sc4ccccc4N3C)c(=O)n2C)N(C)C1=S,-6.7% (inactive),–
Cc1cc(C)c2c3c(sc2n1)C(c1ccccc1)C(C#N)=C(N)O3 (centres undefined),120% (active),63.8%
Cc1c(-c2ccccc2)cn2c1-c1ccc(C)n1CC2,88.3% (active),–
Cc1ccc2sc(N(CCN(C)C)C(=O)/C=C/c3cccs3)nc2c1C,-1.9% (inactive),–
COc1cccc(C2Nc3cccc4cccc(c34)N2)c1,25.6% (active),72.2%
COc1ccccc1N1CCN(S(=O)(=O)c2ccc(Cl)cc2)CC1,-9.7% (inactive),–
